Targets with a hit are over-represented here; the source holds about 7,900 in all. About 0.6% of all pairs of compound and target were hits.

UniProt P08047, sequence (P08047 whole entry, looked up): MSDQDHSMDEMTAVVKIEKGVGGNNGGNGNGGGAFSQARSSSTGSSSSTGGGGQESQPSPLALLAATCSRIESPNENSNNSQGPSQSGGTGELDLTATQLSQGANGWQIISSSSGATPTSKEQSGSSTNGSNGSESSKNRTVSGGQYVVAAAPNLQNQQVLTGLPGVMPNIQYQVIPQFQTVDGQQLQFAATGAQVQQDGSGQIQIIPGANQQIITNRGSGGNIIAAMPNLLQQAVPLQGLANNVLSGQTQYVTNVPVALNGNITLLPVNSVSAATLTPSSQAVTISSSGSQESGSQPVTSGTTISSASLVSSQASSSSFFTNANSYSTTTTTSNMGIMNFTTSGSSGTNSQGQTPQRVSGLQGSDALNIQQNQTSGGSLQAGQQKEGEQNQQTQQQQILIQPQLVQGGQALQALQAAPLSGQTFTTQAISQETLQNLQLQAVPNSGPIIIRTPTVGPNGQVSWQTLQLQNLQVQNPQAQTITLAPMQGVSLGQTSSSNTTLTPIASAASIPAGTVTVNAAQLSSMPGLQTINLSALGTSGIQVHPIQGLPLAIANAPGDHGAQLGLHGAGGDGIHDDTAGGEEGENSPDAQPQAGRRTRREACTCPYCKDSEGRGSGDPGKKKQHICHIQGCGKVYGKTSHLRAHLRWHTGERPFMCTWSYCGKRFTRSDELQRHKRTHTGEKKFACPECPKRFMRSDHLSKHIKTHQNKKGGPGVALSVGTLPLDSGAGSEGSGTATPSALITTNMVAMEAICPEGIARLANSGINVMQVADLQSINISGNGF
UniProt P23497, sequence (P23497 whole entry, looked up): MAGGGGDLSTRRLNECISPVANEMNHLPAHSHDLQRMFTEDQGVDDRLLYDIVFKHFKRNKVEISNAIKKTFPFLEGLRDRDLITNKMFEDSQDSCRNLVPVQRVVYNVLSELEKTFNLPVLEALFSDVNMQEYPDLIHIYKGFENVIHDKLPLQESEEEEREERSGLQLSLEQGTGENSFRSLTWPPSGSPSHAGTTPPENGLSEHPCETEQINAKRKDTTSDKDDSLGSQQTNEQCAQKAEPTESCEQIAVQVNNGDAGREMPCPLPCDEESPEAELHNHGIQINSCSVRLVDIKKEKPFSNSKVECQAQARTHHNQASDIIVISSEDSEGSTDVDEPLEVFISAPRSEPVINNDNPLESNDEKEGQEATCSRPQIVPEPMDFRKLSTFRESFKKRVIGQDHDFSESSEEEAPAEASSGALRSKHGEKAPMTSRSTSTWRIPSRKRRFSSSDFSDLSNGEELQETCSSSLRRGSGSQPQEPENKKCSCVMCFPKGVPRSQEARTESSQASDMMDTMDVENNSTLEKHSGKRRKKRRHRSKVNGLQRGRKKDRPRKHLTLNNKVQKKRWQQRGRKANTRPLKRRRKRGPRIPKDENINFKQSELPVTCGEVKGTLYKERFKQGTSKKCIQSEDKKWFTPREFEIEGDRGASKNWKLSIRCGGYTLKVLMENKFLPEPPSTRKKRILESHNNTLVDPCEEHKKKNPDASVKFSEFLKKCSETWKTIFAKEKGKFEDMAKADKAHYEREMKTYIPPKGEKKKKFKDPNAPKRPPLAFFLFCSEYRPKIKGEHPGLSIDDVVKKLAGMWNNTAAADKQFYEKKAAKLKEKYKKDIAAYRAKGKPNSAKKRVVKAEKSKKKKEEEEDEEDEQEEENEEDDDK
UniProt Q92544, sequence (Q92544 whole entry, looked up): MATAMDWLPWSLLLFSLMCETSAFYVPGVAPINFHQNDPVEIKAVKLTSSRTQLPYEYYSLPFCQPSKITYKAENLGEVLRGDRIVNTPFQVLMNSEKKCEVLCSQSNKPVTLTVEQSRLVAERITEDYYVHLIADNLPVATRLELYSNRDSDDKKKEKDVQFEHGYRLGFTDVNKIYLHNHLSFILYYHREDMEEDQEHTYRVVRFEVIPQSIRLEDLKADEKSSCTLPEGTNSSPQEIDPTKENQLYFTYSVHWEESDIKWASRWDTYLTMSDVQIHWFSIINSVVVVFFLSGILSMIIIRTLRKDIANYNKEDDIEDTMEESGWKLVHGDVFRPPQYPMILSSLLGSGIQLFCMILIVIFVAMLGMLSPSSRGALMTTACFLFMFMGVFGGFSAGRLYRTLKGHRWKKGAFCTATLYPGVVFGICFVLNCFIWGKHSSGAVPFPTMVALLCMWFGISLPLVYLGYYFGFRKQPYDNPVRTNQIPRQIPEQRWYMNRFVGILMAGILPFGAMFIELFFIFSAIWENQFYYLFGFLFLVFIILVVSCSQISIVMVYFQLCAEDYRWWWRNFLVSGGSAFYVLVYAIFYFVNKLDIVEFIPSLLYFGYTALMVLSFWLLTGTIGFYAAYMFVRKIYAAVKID
UniProt Q13586, sequence (Q13586 whole entry, looked up): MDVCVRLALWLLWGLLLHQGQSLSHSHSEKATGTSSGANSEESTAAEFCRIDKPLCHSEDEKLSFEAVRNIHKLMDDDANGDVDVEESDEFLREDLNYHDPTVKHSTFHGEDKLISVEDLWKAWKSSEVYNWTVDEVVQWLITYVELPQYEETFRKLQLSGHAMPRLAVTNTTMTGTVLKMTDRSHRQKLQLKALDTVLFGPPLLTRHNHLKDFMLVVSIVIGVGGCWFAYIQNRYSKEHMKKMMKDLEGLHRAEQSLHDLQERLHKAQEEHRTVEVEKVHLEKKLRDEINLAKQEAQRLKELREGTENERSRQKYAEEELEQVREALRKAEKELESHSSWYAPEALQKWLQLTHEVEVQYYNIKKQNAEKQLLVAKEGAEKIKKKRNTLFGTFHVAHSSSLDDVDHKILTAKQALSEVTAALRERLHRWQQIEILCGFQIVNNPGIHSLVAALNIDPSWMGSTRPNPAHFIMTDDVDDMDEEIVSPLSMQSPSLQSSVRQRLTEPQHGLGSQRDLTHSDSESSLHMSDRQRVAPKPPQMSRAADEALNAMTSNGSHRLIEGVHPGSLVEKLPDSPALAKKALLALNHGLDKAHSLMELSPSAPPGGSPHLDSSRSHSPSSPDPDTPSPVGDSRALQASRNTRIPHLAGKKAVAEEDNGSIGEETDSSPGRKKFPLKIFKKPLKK
UniProt Q8NEF9, sequence (Q8NEF9 whole entry, looked up): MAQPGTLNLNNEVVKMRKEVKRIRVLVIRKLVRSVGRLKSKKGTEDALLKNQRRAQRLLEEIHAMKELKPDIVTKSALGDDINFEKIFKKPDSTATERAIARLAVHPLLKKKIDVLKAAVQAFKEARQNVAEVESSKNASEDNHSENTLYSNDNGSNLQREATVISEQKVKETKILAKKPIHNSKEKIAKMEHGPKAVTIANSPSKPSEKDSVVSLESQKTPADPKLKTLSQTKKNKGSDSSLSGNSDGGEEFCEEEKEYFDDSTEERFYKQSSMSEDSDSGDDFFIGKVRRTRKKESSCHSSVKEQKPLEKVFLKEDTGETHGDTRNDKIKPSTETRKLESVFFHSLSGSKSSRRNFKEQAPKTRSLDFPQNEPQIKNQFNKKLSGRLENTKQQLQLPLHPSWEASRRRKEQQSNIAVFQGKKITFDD
UniProt Q13573, sequence (Q13573 whole entry, looked up): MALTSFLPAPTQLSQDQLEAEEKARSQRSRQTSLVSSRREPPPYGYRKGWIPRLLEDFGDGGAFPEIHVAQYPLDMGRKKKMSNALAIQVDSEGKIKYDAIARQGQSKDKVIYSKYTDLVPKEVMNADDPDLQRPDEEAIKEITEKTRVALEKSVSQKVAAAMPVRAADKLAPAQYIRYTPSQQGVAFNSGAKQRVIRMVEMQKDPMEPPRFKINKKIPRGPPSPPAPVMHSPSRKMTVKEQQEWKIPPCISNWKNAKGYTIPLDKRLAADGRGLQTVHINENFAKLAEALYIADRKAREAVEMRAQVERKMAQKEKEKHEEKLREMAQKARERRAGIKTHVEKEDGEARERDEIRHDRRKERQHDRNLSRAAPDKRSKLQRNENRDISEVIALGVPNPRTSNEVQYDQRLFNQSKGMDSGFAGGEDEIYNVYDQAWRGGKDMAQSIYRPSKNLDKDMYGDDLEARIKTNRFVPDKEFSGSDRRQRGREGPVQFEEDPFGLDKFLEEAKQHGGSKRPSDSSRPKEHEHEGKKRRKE
UniProt O95772, sequence (O95772 whole entry, looked up): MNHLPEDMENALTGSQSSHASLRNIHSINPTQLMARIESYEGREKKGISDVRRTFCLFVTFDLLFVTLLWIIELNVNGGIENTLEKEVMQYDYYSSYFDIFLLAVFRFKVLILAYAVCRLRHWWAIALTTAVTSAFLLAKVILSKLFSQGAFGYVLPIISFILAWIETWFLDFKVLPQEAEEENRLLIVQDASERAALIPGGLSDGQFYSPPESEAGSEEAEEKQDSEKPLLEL
UniProt O15198, sequence (O15198 whole entry, looked up): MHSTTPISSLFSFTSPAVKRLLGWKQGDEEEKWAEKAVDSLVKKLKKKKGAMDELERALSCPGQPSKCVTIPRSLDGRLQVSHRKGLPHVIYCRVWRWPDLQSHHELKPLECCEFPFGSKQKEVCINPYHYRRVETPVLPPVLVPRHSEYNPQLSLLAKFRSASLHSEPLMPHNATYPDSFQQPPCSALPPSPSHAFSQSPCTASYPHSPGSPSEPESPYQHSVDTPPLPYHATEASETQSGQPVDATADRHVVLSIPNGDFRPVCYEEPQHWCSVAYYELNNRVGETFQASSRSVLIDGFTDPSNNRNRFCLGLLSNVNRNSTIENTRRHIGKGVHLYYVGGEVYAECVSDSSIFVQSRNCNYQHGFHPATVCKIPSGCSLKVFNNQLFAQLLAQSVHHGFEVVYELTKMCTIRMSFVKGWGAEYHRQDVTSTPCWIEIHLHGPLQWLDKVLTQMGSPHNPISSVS
UniProt Q9H4I9, sequence (Q9H4I9 whole entry, looked up): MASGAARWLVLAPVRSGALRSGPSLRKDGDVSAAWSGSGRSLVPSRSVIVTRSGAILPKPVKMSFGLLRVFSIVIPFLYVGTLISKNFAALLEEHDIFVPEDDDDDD
UniProt P62072, sequence (P62072 whole entry, looked up): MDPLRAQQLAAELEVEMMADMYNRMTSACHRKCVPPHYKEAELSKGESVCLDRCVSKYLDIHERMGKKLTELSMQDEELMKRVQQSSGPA

Compound in this experiment: c1cn2cc(-c3ccc4cn[nH]c4c3)nc(Nc3ccc(N4CCOCC4)cc3)c2n1 [entospletinib]
Put plainly: log2 fold change, soluble protein after heating vs DMSO (PISA); higher = thermal stabilisation; K562 cells, 10 uM, 30 min; active = over 0.2 and 3.5 SD of the protein, either way, in both replicates (recomputed). The gist of the method:
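Values are thermal stability changes relative to control samples and are taken from duplicates. They are stated as log2 fold changes. Before quantification by TMTpro 16plex LC-MS/MS with equalised channel sums, K562 cells at 2×10^6 cells/mL were treated with 10 μM compound for 30 min, heated in aliquots for 3 min across 48°C-58°C, pooled, extracted in PBS with 0.5% NP-40 at 4°C, and centrifuged at 21,000xg for 90 min to give the soluble supernatant.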
For the target STIM1 (UniProt Q13586), the log2 fold change is 0.003 (inactive). To SMAD2 (UniProt Q15796) belongs -0.013 (inactive).

Take SP1 (UniProt P08047): the log2 fold change is 0.068 (inactive).

Turning to TELO2 (UniProt Q9Y4R8), the log2 fold change is 0.044 (inactive). To TBC1D15 isoform 3 (UniProt Q8TC07) belongs 0.007 (inactive).

Regarding STARD3NL (UniProt O95772), the log2 fold change was -0.088 (inactive). To STXBP2 isoform 3 (UniProt Q15833) belongs 0.099 (inactive).

For SYMPK (UniProt Q92797), the log2 fold change was -0.015 (inactive). To SPECC1 (UniProt Q5M775) belongs 0.085 (inactive); to TM9SF4 (UniProt Q92544), 0.022 (inactive); to TIMM10 (UniProt P62072), 0.009 (inactive). As for SRFBP1 (UniProt Q8NEF9), the log2 fold change is -0.082 (inactive). Take SYNE1 (UniProt Q8NF91): the log2 fold change was -0.141 (inactive).

Consider SRPRB (UniProt Q9Y5M8), for which the log2 fold change was -0.052 (inactive).

For the target SRRM2 (UniProt Q9UQ35), the log2 fold change is -0.048 (inactive). Take SMAD9 (UniProt O15198): the log2 fold change was -0.026 (inactive). To SP100 isoform 4 (UniProt P23497) belongs 0.045 (inactive); to SRSF9 (UniProt Q13242), 0.094 (inactive). On to SRP72 (UniProt O76094), for which the log2 fold change is 0.052 (inactive). To TIAL1 isoform 2 (UniProt Q01085) belongs 0.003 (inactive); to SRSF2 (UniProt Q01130), 0.071 (inactive). To SMARCB1 (UniProt Q12824) belongs 0.887 (active); to SRSF7 (UniProt Q16629), 0.197 (inactive); to SMDT1 (UniProt Q9H4I9), 0.01 (inactive). To SLC27A2 (UniProt O14975) belongs 0.063 (inactive). Consider SREBF1 isoform 4 (UniProt P36956), for which the log2 fold change was 0.015 (inactive). As for SLC6A6 (UniProt P31641), the log2 fold change is -0.067 (inactive). Turning to TENT5C (UniProt Q5VWP2), the log2 fold change is 0.019 (inactive). To STAM2 (UniProt O75886) belongs 0.052 (inactive); to SLK isoform 2 (UniProt Q9H2G2), -0.059 (inactive).

On to SNW1 (UniProt Q13573), for which the log2 fold change is 0.087 (inactive). To SRI (UniProt P30626) belongs 0.019 (inactive); to SMPD4 isoform 4 (UniProt Q9NXE4), 0.143 (inactive). Take TBRG4 (UniProt Q969Z0): the log2 fold change was -0.027 (inactive).

With SMARCA5 (UniProt O60264), the log2 fold change was 0.099 (inactive).

These data come from the supplement of paper PMC10849652.
